The nature of assay [1]: compound effects on lung adenocarcinoma cell viability – A549, calcein-AM fluorescence, 48 h, basal, profiling panel (AID 1162). The settings on record: higher = more signal.
Assay [2] can be described thus: compound effects on differentiated 3T3-L1 adipocyte viability – cell-based, 3T3-L1 adipocytes, calcein-AM fluorescence, 48 h, basal, profiling panel (AID 1163). The conditions noted are these: 3T3-L1 adipocytes viability, higher = more signal.
Assay [3] can be described thus: compound effects on hepatocellular carcinoma cell viability – HepG2, calcein-AM fluorescence, 48 h, basal, profiling panel (AID 1164). The conditions noted are these: higher = more signal.
Assay [4] is described as follows: compound effects on multiple myeloma cell viability – MM1S, calcein-AM fluorescence, 48 h, basal, profiling panel (AID 1165). The conditions noted are these: higher = more signal.
A short description of assay [5]: calcein-AM signal in unstimulated myeloma cells – cell-based, calcein-AM fluorescence, 48 h, PK04 Diversity Set, profiling panel (AID 1166).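 Note: cells grown under basal conditions without added stimulus.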 The settings on record: RPMI8226 myeloma viability, higher = more signal.
The nature of assay [6]: JC-1 mitochondrial signal, unstimulated HepG2 cells – cell-based, JC-1 fluorescence, 24 h, 100 nL compound, profiling panel (AID 1167). The settings on record: HepG2 mitochondrial potential, higher = more signal.
Assay [7] is described as follows: JC-1 mitochondrial signal, unstimulated adipocytes – cell-based, JC-1 fluorescence, 3T3-L1 adipocytes, 24 h, 100 nL compound, profiling panel (AID 1168). The settings on record: JC-1 mitochondrial fluorescence, higher = more signal, called active from +8 up or from −8 down.
Assay [8] is described as follows: JC-1 mitochondrial signal, unstimulated myeloma cells – cell-based, JC-1 fluorescence, RPMI8226, 24 h, 100 nL compound, profiling panel (AID 1169). The settings on record: JC-1 mitochondrial potential fluorescence, higher = more signal.
Assay [9] is described as follows: JC-1 mitochondrial signal, unstimulated MM1S myeloma – cell-based, JC-1 fluorescence, 24 h, 100 nL compound, profiling panel (AID 1170). The conditions noted are these: MM1S mitochondrial potential, higher = more signal.
Assay [10] can be described thus: resazurin metabolic signal in A549 cells – cell-based, resazurin fluorescence, 24 h, PK04 Diversity Set, profiling panel (AID 1171). The settings on record: A549 viability, higher = more signal, called active from +8 up or from −8 down.

Calls of active or inactive are those of the source.
Note: test concentration not given here.

`COCCOC(=O)N1C(=O)[C@@]2(c3cc(C#Cc4ccc(OC)cc4)ccc31)[C@H](C(=O)N1CCc3cc(OC)c(OC)cc3C1)[C@H]1C(=O)O[C@H](c3ccccc3)[C@H](c3ccccc3)N1[C@@H]2c1ccc(OCCO)cc1`: the z-score is -0.403 in assay [1]; 1.41 in assay [2]; -1.13 in [3]; -0.0142 in [4]; -1.38 in [5]; -0.999 in assay [6]. Besides, the z-score in assay [7] is 2.31 (inactive); in [8], -0.223; in [9] it was -0.919; in assay [10], -0.0945 (inactive).

Turning to `[N-]=[N+]=NCc1ccccc1[C@H]1OC(c2ccc(OCCCO)cc2)=N[C@@]1(Cc1ccccc1N=[N+]=[N-])C(=O)NCCN1CCOCC1`, the z-score in assay [1] is -0.71; in assay [2] it was -0.675; in [3], 0.0583; in assay [4] it was -1.71; in [5], -1.52; in assay [6], -0.247. Also, the z-score in assay [7] is -0.738 (inactive); in assay [8], -0.841; in assay [9], -0.549; in assay [10], 0.0825 (inactive).

With `O=C(O)[C@]1(CCS(=O)(=O)c2ccccc2)N=C(c2ccc(OCCCO)cc2)O[C@@H]1c1ccccc1`, the z-score in [1] is 0.195; in assay [2], 0.103; in assay [3], 0.296; in [4], -1.2; in assay [5] it was 1.18; in assay [6], -0.509. Further, the z-score in [7] was -0.372 (inactive); in assay [8] it was -0.928; in [9] it was 0.0474; in assay [10], 0.704 (inactive).

Consider `Cc1ccc(N2C(=O)c3ccccc3[C@](C)(C(=O)NC(C)C)[C@@H]2c2ccc(CO)cc2)nc1`, for which the z-score was -0.465 in [1]; 0.92 in [2]; -1.37 in [3]; -1.03 in assay [4]; -1.35 in [5]; -0.42 in [6]. Also, the z-score in assay [7] was -0.424 (inactive); in [8] it was -0.586; in assay [9] it was 1.34; in assay [10], 0.0095 (inactive).

On to `CCOC(=O)C1=CC[C@@H](c2cccc(Br)c2)N(S(=O)(=O)c2ccc(C)cc2)[C@H]1c1ccc([N+](=O)[O-])cc1`, for which the z-score is -0.699 in assay [1]; -0.349 in assay [2]; -0.203 in assay [3]; -1.07 in assay [4]; -1.24 in assay [5]; 1.45 in [6]. The z-score in [7] was 0.097 (inactive); in [8], -0.841; in [9] it was -1.57; in assay [10], 0.851 (inactive).

For the compound `O=C(O)[C@@]1(Cc2ccccc2)COC(c2ccc(OCCCO)cc2)=N1`, the z-score in assay [1] was -0.297; in [2], 0.139; in assay [3] it was 0.0851; in [4], -0.108; in [5], 0.21; in assay [6], -0.519. The z-score in assay [7] was -0.0997 (inactive); in [8] it was 0.478; in [9] it was 0.0336; in assay [10] it was 0.542 (inactive).

Turning to `Cc1ccc(S[C@]2(C(=O)O)CC(=O)N(C3CCCCC3)[C@@H]2c2ccc(CO)cc2)cc1`, the z-score was -0.0959 in assay [1]; -0.753 in [2]; 0.952 in assay [3]; -0.634 in assay [4]; 0.761 in assay [5]; 0.318 in assay [6]. The z-score in assay [7] is 0.144 (inactive); in assay [8], -0.148; in [9], -0.776; in assay [10], -0.345 (inactive).

Regarding `C=C(COC)C(=O)CC[C@H](OC(=O)c1ccccc1-c1ccccc1C(=O)O)c1ccc(OCCO)cc1`, the z-score was -0.127 in assay [1]; 1.06 in assay [2]; -0.626 in assay [3]; -1.85 in assay [4]; -0.385 in [5]; -0.271 in assay [6]. For the same compound, the z-score in assay [7] was -0.328 (inactive); in [8], -0.463; in assay [9], 0.463; in assay [10] it was -0.276 (inactive).

Consider `CCOc1cc(C(O)C2C=CC3C(=O)NC(=O)C3N2Nc2ccccn2)ccc1O` (stereo not given), for which the z-score is -0.773 in assay [1]; -1.5 in assay [2]; -0.506 in assay [3]; -0.369 in [4]; -0.328 in [5]; -1.87 in assay [6]. Further, the z-score in assay [7] was -0.892 (inactive); in assay [8], -0.0441; in [9] it was 0.157; in assay [10], -0.923 (inactive).

For the compound `Cc1ccccc1C(O)C1C=CC2C(=O)N(Cc3ccccc3)C(=O)C2N1n1cnnc1` (stereo not given), the z-score is -1.2 in assay [1]; 0.194 in [2]; -0.734 in assay [3]; -0.742 in assay [4]; 0.0991 in [5]; -0.406 in [6]. The z-score was 0.525 (inactive) in assay [7], -0.0549 in assay [8], -0.806 in assay [9] and 0.0882 (inactive) in assay [10].

Regarding `C[N+](C)(C)CCCC[C@@H]1NC(=O)[C@@H]2C[C@H](C(=O)NCCCCCNC(=O)CS)[C@H](c3cccc(OCCO)c3)N2C1=O`, the z-score is 0.884 in [1]; -0.0052 in [2]; 0.289 in assay [3]; -0.0724 in assay [4]; -1.31 in assay [5]; 1.8 in assay [6]. For the same compound, the z-score in [7] is -0.364 (inactive); in [8], 0.245; in [9], -0.243; in [10] it was 0.764 (inactive).

Take `C=CC[C@@]1(C(=O)NCC(O)CO)N=C(c2ccc(OCCCO)cc2)O[C@@H]1c1ccccc1` (stereo not given in full): the z-score in [1] was 0.183; in [2] it was 1.07; in assay [3], -0.412; in assay [4] it was 0.281; in [5] it was -0.561; in assay [6], -0.152. For the same compound, the z-score is 0.622 (inactive) in [7], 0.49 in assay [8], 1.18 in [9] and 0.295 (inactive) in assay [10].

For `O=C1c2ccccc2[C@](Cc2ccccc2I)(C(=O)NC2CC2)[C@H](c2ccc(CO)cc2)N1Cc1ccccc1Cl`, the z-score is -0.138 in assay [1]; -0.103 in assay [2]; -0.0887 in [3]; -1.39 in assay [4]; -0.715 in [5]; 0.833 in [6]. The z-score is -0.469 (inactive) in assay [7], -0.332 in assay [8], -0.664 in assay [9] and 0.623 (inactive) in assay [10].

For `C=C(CCCC)/C(=C/C[C@H](OC(=O)c1ccncc1)c1ccc(CO)o1)c1cc(C(=O)OC)ccc1OC`, the z-score was -0.705 in [1]; -0.0954 in [2]; -0.677 in assay [3]; -3.18 in assay [4]; -1.04 in [5]; -0.132 in assay [6]. Also, the z-score in assay [7] is -0.991 (inactive); in assay [8], -0.375; in assay [9], -0.207; in assay [10], -0.401 (inactive).

With `C=CCOc1ccc([C@@H]2CC=C(C(=O)OCC)[C@H](c3cccc(Br)c3)N2S(=O)(=O)c2ccc(C)cc2)cc1`, the z-score in [1] was 0.954; in [2], 0.261; in [3], -0.508; in assay [4] it was 0.394; in assay [5], -0.455; in assay [6], 4.43. Further, the z-score in assay [7] was 0.392 (inactive); in assay [8] it was -0.957; in assay [9], -0.0677; in assay [10], -0.924 (inactive).

As for `C=CCC(OC(C)=O)[C@@H]1[C@@H](N(Cc2cccc3ccccc23)C(=O)Cc2ccc(F)cc2)c2cc(OCCCO)ccc2N1C(=O)Cc1ccc(OC)cc1` (stereo not given in full), the z-score in assay [1] is 1.34; in assay [2], 1.88; in assay [3] it was 0.99; in assay [4], 0.827; in [5], 0.762; in assay [6], 2.26. Further, the z-score in assay [7] is 0.527 (inactive); in [8], 0.183; in [9], -0.0319; in [10], 0.641 (inactive).

Values taken from PubChem BioAssay.
